Data on 59 molecules can be found in PubChem BioAssay AID743398 (Broad Institute, 2014).

Molecules are shown by their SMILES. Hit rate of the full screen: of about 300,000 compounds, about 3,600 (1.2%) were called active. The entries come from a sample that favours actives as a whole. A number with no mark means an inactive call. Rule as the data show it: active = activation above about 30% (passing the limit was not always enough); inconclusive = no clear call, values can overlap the other calls.

The nature of the assay: activation of beta-catenin signaling reporter – cell-based, plate reader, single point, primary screen (AID 743398).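 Also: 0% = neutral control wells and 100% = positive control wells.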 The settings on record: Wnt/beta-catenin reporter cell assay, activator, at 9.35 µM, stronger effect = higher value.
`COc1ccc(C2=NN(C(=O)c3cccnc3)C(c3ccccc3)C2)cc1` (centres undefined): the activation was 1.72%. Regarding `COc1cc(OC)cc(-c2c(-c3ccc(F)cc3)c3cc(-c4ccc5cc[nH]c5c4)ccc3n2C)c1`, the activation is -17.5%. As for `CCOC(=O)C1=C(C)NC(SC)=NC1c1ccccc1` (centres undefined), the activation is -2.32%. As to `COc1cccc(CNC(=O)[C@H]2CCCN2C(=O)[C@H]2CCCN2C(=O)c2ccc(F)cc2)c1`, the activation is -3.18%. Then `Cc1cc(NC(=O)CSc2nc3c(cc2C#N)CCCCC3)no1`, with 35.1% (active); and `CCC(CC)C(C(=O)NC1CCCC1)N1CCN(c2cc(C)nc3ccccc23)CC1` (centres undefined), with -1.19%; and `COc1ccc2nc(N3CCN(C(=O)c4ccc([N+](=O)[O-])o4)CC3)sc2c1`, with 2.35%. For the molecule `Cc1ccc(S(=O)(=O)N2CC3C(=O)C[C@@H](c4ccccc4Cl)N(S(=O)(=O)c4ccc(C)cc4)C3CC2c2ccccc2)cc1` (some centres undefined), the activation was -1.39%. On to `COc1ccc(C2/C(=C(/O)c3ccccc3)C(=O)C(=O)N2C)c(OC)c1` (centres undefined), for which the activation is 0.335%. In the case of `O=[N+]([O-])c1cc(Br)c(O)c(/C=N/Nc2nc3ccccc3s2)c1`, the activation is 8.44%. In the case of `C=CCOc1cccc(C2C(C(=O)c3ccc(C)o3)=C(O)C(=O)N2CCN2CCOCC2)c1` (centres undefined) it was -3.18%. On to `Cc1cc(N2CCN(C(=O)OC(C)(C)C)C[C@H]2C)ccc1N1CCN(Cc2ccccc2)[C@H](C)C1`, for which the activation is -18.5%. `O=[N+]([O-])c1cc(C(F)(F)F)ccc1NN=C1CCCC1`: the activation is 6.33%. Turning to `O=C(NCc1cccc(C(F)(F)F)c1)c1ccc2sc(COCCO)nc2c1`, the activation was 0.012%. `COc1ccccc1N1CCN(C(=O)Cn2nnc(-c3cccs3)n2)CC1`: the activation is -9.59%. As for `CCCCCCN1C[C@H](O)[C@@H](n2cc(C3CC3)nn2)C[C@@H]1c1ccc(Cl)cc1`, the activation is 0.514%. Regarding `CC1CC(C)CN(CC(=O)Nc2ccc(S(N)(=O)=O)cc2)C1` (centres undefined), the activation is -0.27%. In the case of `Cc1[nH]c2ccccc2c1/C=N\NC(=O)Cn1nnc(-c2ccccc2)n1` it was -3.53%. Then `COC(=O)c1sc(-c2ccc(C(C)(C)C)cc2)cc1NC(=O)/C=C/C(=O)O`, with 34.5% (active). As to `O=[N+]([O-])c1cccc(C=NN=Cc2ccccc2O)c1`, the activation is 68% (active). Then `CCCCn1nnnc1C(c1ccccc1)N1CCN(c2ccccc2OC)CC1` (centres undefined), with 1.03%; and `O=C(Cn1c(=S)nc2ccccn21)N1CCc2ccccc2C1`, with 17.7%; and `O=Cc1ccc(Oc2cccc(C(F)(F)F)c2)nc1`, with 0.99%. `COc1cccc(C(=O)Nc2ccc(N3CCN(C(=O)c4ccco4)CC3)cc2)c1`: the activation was -1.7%.

As to `Cc1cc(NC(=O)COc2ccccc2C#N)no1`, the activation was 19%.

Turning to `Cc1ccc(NC(=O)c2csc3c2CCCC3)cc1`, the activation is 33.5% (active). Turning to `Cn1c(CCN2CCCC2)nc2cc(NS(=O)(=O)c3ccccc3)ccc21`, the activation is 2.48%. Take `O=C(c1ccc(N2CCCC2=O)cc1)N1CCN(c2ccc(C(F)(F)F)cc2[N+](=O)[O-])CC1`: the activation was -1.11%.

In the case of `Cc1ccc(-c2ccc(CN3C(C(C)C)C(=O)N(Cc4cn(CCC5OCCO5)nn4)CCS3(=O)=O)cc2)cc1` (centres undefined), the activation is -0.655%.

Regarding `Cn1cccc1C(=O)OCC(=O)c1ccc(Br)s1`, the activation was 47.9% (active).

Turning to `COc1cccc(-c2cnc3c(NC(C)=O)cc(-c4cc(F)ccc4OC)cn23)c1`, the activation is -0.939%. Then `CCn1c(C)cc(=O)cc1-c1ccc(Cl)cc1`, with 2.88%; and `CCC(C)N(C(=O)CSc1ncnc2c1cnn2-c1ccccc1)C1CCS(=O)(=O)C1` (centres undefined), with 0.0855%; and `O=c1oc2ccccc2cc1-c1csc(Nc2ccc(O)cc2)n1`, with 48% (active). Consider `O=C(NCc1ccccc1)[C@H]1CCCN1C(=O)[C@H]1CCCN1C(=O)c1cc(F)cc(F)c1`, for which the activation was 0.924%. Turning to `Cc1ccn(-c2cccc(-n3ccc(C)n3)n2)n1`, the activation was 57.6% (active). `CCOC(=O)C(=O)C1C(=O)Nc2ccccc21` (centres undefined): the activation was 3.02%. In the case of `CC[C@H](C)[C@H]1CNC(=O)C(=O)N1CC1CCN(CCc2ccc(OC)c(OC)c2)CC1` it was -3.36%; in that of `CCOc1ccc(/C(O)=C2\C(=O)C(=O)N(c3ccc(OC)cc3)C2c2ccccc2[N+](=O)[O-])cc1` (centres undefined), 53.5% (active). In the case of `Cc1cc(/C=C2/SC(=O)N(CC(=O)OC(C)C)C2=O)c(C)n1C`, the activation was 32.5% (active). As for `Cc1cccc(C)c1NC(=O)COC(=O)c1c(C)nn(-c2ccccc2)c1C`, the activation was 2.07%.

With `CCOC(=O)N1CCN(C(=O)C[C@@H]2C[C@@]3(C(=O)OC)CCCCC=C3N(CCC3=CCCCC3)C2=O)CC1`, the activation was -3.76%. `CCCCOCC1CN(CCCC)S(=O)(=O)c2c(Oc3ccc(F)cc3)cccc2O1` (centres undefined): the activation is -5.54%. With `O=C(c1cc(COc2cccc(C(F)(F)F)c2)on1)N1CCSCC1`, the activation was 1.55%.

On to `C[C@H](NC(=O)[C@@H]1CCCN1C(=O)[C@@H]1CCCN1C(=O)c1ccccc1)c1ccccc1`, for which the activation is -3.41%. For `Cc1ccc(-n2cc3ccc([N+](=O)[O-])cc3n2)cc1`, the activation was 44.6% (active). In the case of `Cc1ccc(NC(=O)Nc2cccnc2)cc1`, the activation was 8.59%.

As to `COc1cccc(NC(=O)CN(C)C(=O)CSC(=S)N2CCCC2)c1`, the activation was 0.702%. Regarding `Fc1cccc(Cc2c(-c3cccc(Cl)c3)nc3ccc(Br)cn23)c1`, the activation is 16.8%. `COc1cc(/C=N\Nc2nc(-c3cccs3)c(NC(C)=O)s2)ccc1O`: the activation was 7.87%. In the case of `N#Cc1cccc(C(=O)NCC2CCN(C(=O)C(=O)c3cc4ccccc4o3)CC2)c1` it was -4.03%; in that of `COc1ccc(-c2cnc3c(c2)C(=O)N([C@H](C)CO)C[C@@H](C)[C@H](CN(C)Cc2ccccc2)O3)cc1`, -0.613%.

For the molecule `O=C(c1ccc(Cl)cc1)n1cnc2ccccc21`, the activation is 0.992%. `Cc1cccc(C(=O)OCC(=O)Nc2ccc(F)cc2)c1`: the activation is -0.891%. With `Cc1ccc(Sc2cc(C(=O)c3ccccc3C(=O)O)ccc2[N+](=O)[O-])cc1`, the activation was 0.926%. Turning to `Cc1cc(Cl)ccc1C(=O)C1CCCN(C(=O)c2ccc3c(c2)OCO3)C1` (centres undefined), the activation was -2.01%.

In the case of `COc1ccc(OCC(=O)Nc2nnc(-c3ccco3)s2)cc1`, the activation is -4.19%.

Take `COCc1cc(=O)n2[nH]c(C)c(-c3ccccc3)c2n1`: the activation is 47.6% (active). Consider `Brc1ccc(C2CC(c3ccccc3)=Nc3ccccc3N2)cc1` (centres undefined), for which the activation was 63.6% (active).
